Data on 22 compounds can be found in PubChem BioAssay AID651706 (NMMLSC, 2012).

About 55 (2%) of roughly 2,300 compounds were called active.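 How the source made its calls: active means share of green or green-and-red cells above 9 and 9% in run 1 or 4 and 3% in run 2; inactive means the rest, inconclusive results apart.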 The list is a sample of the results.

The nature of this assay: inducers of myeloid progenitor differentiation, confirmation, cell-based, GFP/Mac1 flow cytometry, cherry pick 01 (AID 651706).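 On differentiation response: plate controls were double positive share in DMSO wells for no effect and share in positive control wells for full effect.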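 On double positive cells: share of live cells carrying both lysozyme GFP and MAC1 staining after four days.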 The note with it: ER-HoxA9 myeloid progenitors, stronger effect = higher value; differentiation response: GFP/Mac1 double-positive flow; double positive cells: measured here: percent double positive cells. For orientation: Flow cytometry measures light scatter and fluorescence of single cells or particles in a stream.
Turning to `COc1cc(/C=C(\C#N)c2nc3ccccc3[nH]2)ccc1O`, the differentiation response is 20.1% (inactive) and the double positive cells came to 1.25%.

With `CCN(CC)c1ccc(/C=N/NC(=O)CNC(=O)c2cccs2)cc1`, the differentiation response is 1.55% (inactive) and the double positive cells stood at 1.15%.

As to `Cc1nn(-c2ncccn2)c2c1C(=O)CC(C)(C)C2Br` (centres undefined), the differentiation response is 1% (inactive) and the double positive cells came to 0.85%.

For the compound `CC(C)CNC(=O)COC(=O)/C=C/c1ccccc1[N+](=O)[O-]`, the differentiation response is 1.45% (inactive) and the double positive cells was 1.2%.

As to `O=C1c2ccccc2C(=O)N1Cc1cc(-c2ccccc2Cl)no1`, the differentiation response is 2.85% (inactive) and the double positive cells was 1.25%.

For the compound `CC1CCCC(NC(=O)CN2CCN(Cc3ccc(Cl)cc3)C2=O)C1C` (centres undefined), the differentiation response was 4.75% (inactive) and the double positive cells was 2.6%.

`O=C(Nc1cccc(-c2nc3ncccc3o2)c1)c1ccco1`: the differentiation response was 1% (inactive) and the double positive cells is 0.45%.

`Cc1ccc(C(=O)NC2CCCC(C)C2C)cc1S(=O)(=O)N1CCCCC1` (centres undefined): the differentiation response is 4.6% (inactive) and the double positive cells came to 3.95%.

As to `CCCCSc1nc2c(c(=O)n1CC)SC(C)C2` (centres undefined), the differentiation response is 1.7% (inactive) and the double positive cells amounted to 0.9%.

`Cc1ccc(OS(=O)Nc2cccc3nccnc23)cc1` (centres undefined): the differentiation response is 1.6% (inactive) and the double positive cells came to 0.85%.

Turning to `COc1ccccc1NC(=O)c1cc(Cl)nnc1Cl`, the differentiation response was 0% (inactive) and the double positive cells came to 0%.

`C=CCNc1nnc(SCC(=O)N2CCCCC2)c2ccccc12`: the differentiation response was 2.2% (inactive) and the double positive cells is 1.55%.

For `CCOC(=O)c1c(-c2ccc(C)cc2)csc1/N=C(\C)C1=C(O)c2ccccc2C1=O`, the differentiation response was 12.2% (inactive) and the double positive cells stood at 3.3%.

`CCOC(=O)c1c(-c2ccccc2)oc2ccc(OCC(=O)NN)cc12`: the differentiation response was 2.65% (inactive) and the double positive cells is 0.85%.

With `Cc1cccc(-n2c(SCC(=O)Nc3cccc(S(=O)(=O)NC4=NCCCCC4)c3)nc3ccccc3c2=O)c1C`, the differentiation response was 17.3% (inactive) and the double positive cells was determined as 0.7%.

For `Cc1cccc(C)c1NC(=O)CCS(=O)(=O)c1cccc2nsnc12`, the differentiation response is 2% (inactive) and the double positive cells stood at 1.5%.

`O=C(CN(c1ccccc1)S(=O)(=O)c1ccc(Cl)cc1)Nc1ccccc1C(=O)N1CCCC1`: the differentiation response is 2.2% (inactive) and the double positive cells was 1.4%.

Take `Clc1ccc(-c2nnc(SCc3nc4ccccc4s3)o2)cc1`: the differentiation response is 1.05% (inactive) and the double positive cells was 1%.

Turning to `COc1ccc(N(CC(=O)NC2CCCCCCC2)S(=O)(=O)c2c(C)nn(C)c2C)cc1`, the differentiation response was 1.75% (inactive) and the double positive cells worked out at 0.95%.

Take `Fc1cccc(Cl)c1CSc1ccc(-c2ccco2)nn1`: the differentiation response is 1.2% (inactive) and the double positive cells stood at 0.8%.

For `Cc1c(C(=O)OCC(=O)N(CCC#N)c2ccccc2)oc2c1ccc1ccccc12`, the differentiation response is 0% (inactive) and the double positive cells stood at 0%.

On to `CC(C)OC(=O)CN1C(=O)C(=O)c2ccccc21`, for which the differentiation response is 2.4% (inactive) and the double positive cells worked out at 0.55%.
